Bioassay records (PubChem)
Only some compounds are listed: those with a hit (about 11% of all), similar ones and a draw of the others.
ALDH1A1 block = ALDH1A1 (human) enzyme inhibition | P00352 | Purified ALDH1A1, NADH fluorescence, propionaldehyde substrate | Potency, µM (series often up to 75.3 µM), without a hit: top-dose activity, negative = inhibition, actives largely listed as inhibitors | 7.3% of 220,000 active | AID 1030; active = well fitted inhibition curve with a large enough effect, not every such curve was filed as active; inconclusive = small, poorly fitted or top-dose-only effect, or another doubt; inactive = no such curve, though single readings can be large or run the other way;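 also: potency is read from the fitted curve at half-maximal effect; plate controls were no enzyme wells and a reference inhibitor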
HTT aggregate = inhibitors of mutant huntingtin aggregate formation in PC12 cells | Potency, µM (highest dose often 46.1 µM), for the others: at the top dose activity change, negative = inhibition, most hits filed as inhibitors | AID 1688 | 1.1% of 220,000 active | PC12 HttQ103-GFP aggregates, Acumen cytometry, 40 h; also: potency is read from the fitted curve at half-maximal effect; % is scaled to controls: 0 for no effect and ±100 for the full control effect; nearly all actives have a fitted effect of over 60% in size
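PC12 cells with ecdysone-inducible HTT exon1 Q103-GFP, induced by 100 nM tebufenozide, given compounds in a concentration series. GFP aggregates (1–25 um, 6 SD above background) counted in lysates by laser-scanning cytometry, 488 nm excitation.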
HTT cytoprotect = protects HTT-Q103 PC12 cells, measured by ATP; Potency, µM (titrated, usually from 56.4 µM), for the others: cytoprotection (ATP increase), usual class: activators; AID 1471; 0.14% of 230,000 active; PC12 HTT-Q103 induced, cytoprotection, ATP luminescence, 40 h; also: potency is read from the fitted curve at half-maximal effect; % of control where 0% means no effect; nearly all actives have a fitted effect of over 45% in size
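Cells were plated at 1500 per well in phenol red-free DMEM with 5% equine and 5% calf serum. Tebufenozide (100 nM final) and compounds were added, then ATPlite reagent, and luminescence was read.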
RGS12 GoLoco inh = inhibitors of human Gai1-RGS12 GoLoco interaction (red fluorophore) | P63096 | 0.44% of 230,000 active | Potency, µM (doses to about 61.6 µM), for the others: at the highest dose activity, negative = inhibition, actives largely listed as inhibitors | Gai1:RGS12 GoLoco peptide FP, rhodamine, 10 min | AID 880; active = well fitted inhibition curve with a large enough effect, not every such curve was filed as active; inactive = no such curve, though single readings can be large or run the other way; also: potency is read from the fitted curve at half-maximal effect; % is scaled to controls: 0 for no effect and ±100 for the full control effect; nearly all actives have a fitted effect of over 30% in size
Target sequence (P63096 whole entry, looked up): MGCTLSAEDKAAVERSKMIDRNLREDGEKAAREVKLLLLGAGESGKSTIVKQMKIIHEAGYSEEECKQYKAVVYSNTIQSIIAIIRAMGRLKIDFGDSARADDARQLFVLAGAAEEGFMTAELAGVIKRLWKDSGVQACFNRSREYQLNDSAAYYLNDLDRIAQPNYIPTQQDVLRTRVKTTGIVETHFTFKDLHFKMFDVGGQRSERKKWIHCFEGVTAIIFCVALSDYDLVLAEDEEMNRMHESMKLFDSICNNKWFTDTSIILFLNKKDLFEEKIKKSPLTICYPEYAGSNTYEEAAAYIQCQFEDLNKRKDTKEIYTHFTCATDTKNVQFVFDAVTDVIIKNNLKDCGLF
PNC inhibitor = blocks assembly of the perinucleolar compartment; PC3M PTB-GFP, PNC prevalence imaging, 16 h; active compounds read low; activity change (PNC), negative = inhibition, % at 10 µM; 3.1% of 140,000 active;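 active = readout at or below -70, meaning at least 70% loss of cells showing the perinucleolar compartment, a nuclear body marking cancer cells; inconclusive = readout between -30 and a set limit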;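 also: plate controls were DMSO wells for no effect and camptothecin positive control wells for full effect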
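Read-out is percentage of cells bearing a perinucleolar compartment, from automated 20x imaging of fixed, Hoechst-stained PC3M PTB-GFP cells. Cells were seeded 4 h, then exposed 16 h to compound (23 nl of library stock) in duplicate plates.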
HPGD inh = blocks human HPGD enzyme activity; purified HPGD, NADH fluorescence kinetic, PGE2 substrate; 4.3% of 150,000 active; Potency, µM, for the others: top-dose activity change, negative = inhibition, most hits filed as inhibitors; active = well fitted inhibition curve with a large enough effect, not every such curve was filed as active; inconclusive = small, poorly fitted or top-dose-only effect, or another doubt; inactive = no such curve, though single readings can be large or run the other way; also: potency is read from the fitted curve at half-maximal effect; % is scaled to controls: 0 for no effect and ±100 for the full control effect
Target sequence (P15428 whole entry, looked up): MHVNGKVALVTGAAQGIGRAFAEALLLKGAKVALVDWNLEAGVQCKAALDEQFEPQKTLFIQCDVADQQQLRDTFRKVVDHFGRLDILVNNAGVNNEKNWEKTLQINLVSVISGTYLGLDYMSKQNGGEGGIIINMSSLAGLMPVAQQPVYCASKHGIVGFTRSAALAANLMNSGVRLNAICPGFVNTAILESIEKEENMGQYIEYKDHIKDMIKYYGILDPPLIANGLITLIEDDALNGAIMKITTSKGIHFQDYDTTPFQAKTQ
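NADH formation kinetics: reaction with 30 uM PGE2 and 1 mM NAD+ (final), 20 nM enzyme, Tris-HCl pH 8 with Tween 20, after 15 min compound preincubation at room temperature. Fluorescence change, last versus first of five reads.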
* hit, by the source's call; i = inactive; ? = inconclusive; . = no result given; [ ] = dose if it differs, or a comment. Unless noted, calls follow the shape of the dose curve; as a rule, active = well fitted curve in the direction sought with a large enough effect; inconclusive = small, poorly fitted or top-dose-only effect, or another doubt; inactive = no such curve, though single readings can be large; an effect the other way counts as inactive or inconclusive.

SMILES | ALDH1A1 block | HTT aggregate | HTT cytoprotect | RGS12 GoLoco inh | PNC inhibitor | HPGD inh
Oc1ccc(/C=N/Nc2nc(N3CCCC3)nc(N3CCCC3)n2)cc1O | 13µM* | -19%[9.22 µM] | -34%[10 µM] | 4% | . | .
c1cncc(CNc2ncncc2-c2ccoc2)c1 | ? | . | -29% | -9% | . | .
Cc1ccc2c(c1)C(=O)C(=O)N2CC(=O)OC(C)C | 0.079µM* | 6% | -6% | 4% | 12 | 1%
Cc1noc(NS(=O)(=O)c2ccc(NC(=O)CSc3nc4ccccc4s3)cc2)c1C | 10µM* | -16% | -2%[0.074 µM] | -4% | ? | 28µM*
CC1(C)CC(=O)N(c2ccccc2)C1(C)O (centres undefined) | 3% | -3% | -10% | 1% | -86* | -13%
Cc1cc2c(nc1C)CCCN2C[C@H](C)O/N=C1/[C@H]2O[C@@H]2[C@@H](O)[C@H]2[C@H]1CCn1c(=O)n(-c3ccccc3)c(=O)n12 | ? | . | -5%[10 µM] | . | . | .
CCOC(=O)c1ccc2c(c1)[n+](CC)c(C)n2-c1ccccc1 | -3% | 12%[9.22 µM] | -7%[10 µM] | 10% | . | .
O=C1C(Cl)=C(Nc2ccc(O)cc2)C(=O)c2ccccc21 | . | ? | -98%[10 µM] | -16% | . | .
CCc1ccc(N(C(=O)c2snc(C(N)=O)c2N)C(C(=O)NCCC(C)C)c2c[nH]c3ccccc23)cc1 (centres undefined) | -4% | 1% | -9% | -5% | -21 | -27%
O=C1CCCC(=O)N1c1ccc(Oc2ccc(Cl)cc2)cc1 | ? | 20% | 34%[10 µM] | -3% | ? | -13%
Cn1c(=O)[nH]c(=O)c2c1nc(Br)n2CCCSc1nc2ccccc2o1 | ? | 12% | -1%[10 µM] | 12% | -9 | 22µM*
CCOc1cc(C=O)ccc1OCC(=O)NC(C)(C)C | ? | 24% | -19% | -1% | . | .
COC(=O)C1=C(C)NC(=O)NC1c1ccc(-c2ccccc2Cl)o1 (centres undefined) | 10µM* | -20% | -14% | 6% | . | .
O=C(CSc1nnnn1C1CCCCC1)Nc1ccc(F)cc1 | ? | -12%[9.22 µM] | 9%[10 µM] | 3% | . | .
CN1C(=O)/C(=C/c2ccc(O)c([N+](=O)[O-])c2)NC1=S | 11µM* | 18%[9.22 µM] | 2%[10 µM] | 5% | . | .
O=C(Oc1ccc2c(c1)OCO2)c1cc2c(s1)CCC2 | -14% | -15% | 4% | 12% | ? | 22µM*
CC1(C)CCC(=O)N[C@H]1CC(=O)C[C@H]1NC(=O)CCC1(C)C | 4%[13.5 µM] | . | -2%[10 µM] | 9%[14.2 µM] | . | 2%
O=C(O)C1C2C=CC(C2)C1C(=O)Nc1ccc(C(=O)N2CCCCC2)c(Cl)c1 (centres undefined) | -6% | -17% | -8%[0.074 µM] | -4% | 12 | 0.45µM*
CCCN=C1NC(=O)C(CC(=O)NCCc2ccccc2)S1 (centres undefined) | 28µM* | -5% | -3%[10 µM] | 3% | . | .
COc1ccc(N2CCN(C(=O)c3ccc(C)cc3)CC2)c([N+](=O)[O-])c1 | 11µM* | -17% | . | 1% | 10 | -26%
Cc1ccc(C(=O)O/N=C\c2ccc(N3CCOCC3)c([N+](=O)[O-])c2)cc1 | 2.2µM* | 9% | 10% | -9% | -24 | -23%
CCN(CC)C(=O)CSc1nc2ccccc2c(=O)n1CC1CCCCC1 | 11µM* | ? | -47% | . | -28 | .
CCSC1=C(C#N)C2(CCCCC2)C(C#N)=C(N)N1 | 10µM* | ? | -25%[10 µM] | 6% | 30 | -3%
CCC(=O)Nc1cccc2c1C(=O)N(C)C2=O | -10% | 11% | 10%[10 µM] | -13% | -111* | ?
CCC(NC(=O)/C(=C\c1ccc2c(c1)OCO2)NC(C)=O)C(=O)O (centres undefined) | 7% | 6% | -1%[10 µM] | 3% | -125* | -4%
SMILES | ALDH1A1 block | HTT aggregate | HTT cytoprotect | RGS12 GoLoco inh | PNC inhibitor | HPGD inh
O=C(NCCc1ccccc1)c1cccnc1 | 10% | -1%[9.22 µM] | -11% | -8% | -3 | -11%
CC1(C)OC2OC(C(=O)N/N=C/c3cc(Br)ccc3O)C3OC(C)(C)OC3C2O1 (centres undefined) | 6% | 10µM* | 16%[10 µM] | 4% | ? | -15%
O=C(CCCn1cnc([N+](=O)[O-])n1)Nc1cccc(O)c1 | -4% | 21% | 13%[10 µM] | -4% | . | .
CCN1CCc2c(sc(NC(=O)c3ccc(S(=O)(=O)N4CCOCC4)cc3)c2C(N)=O)C1 | 40µM* | -4% | 14% | 34% | 27 | -14%
CC1CCC(NC(=O)Cn2c(=O)[nH]c3ccsc3c2=O)CC1 (centres undefined) | 4% | 10% | 2% | 0% | -27 | -1%
Cc1ccc(-c2noc(CCC(=O)NCC3CCCO3)n2)cc1 (centres undefined) | -5% | -6% | 4% | 4% | 4 | 18µM*
Cc1cc(C)c(NC(=O)C2CSCCS2)c(C)c1 (centres undefined) | -4% | 8% | 4%[10 µM] | 4% | -14 | 22µM*
Cc1cc2oc(C(=O)Nc3ccc(S(N)(=O)=O)cc3)c(C)c2cc1Cl | 4% | 12%[9.22 µM] | -15%[10 µM] | 19% | . | .
C/C=C1\C2C=C(C)C[C@@]1(N)c1ccc(=O)[nH]c1C2 | 7% | . | -11% | -4% | . | -5%
O=c1cc(O)n(-c2ccc(Cl)cc2)c(=S)[nH]1 | 1% | -22% | 5% | 7% | ? | -9%
CCCc1cc(C(N)=O)c(NC(=O)c2ccoc2C)s1 | 18µM* | -12% | 11%[10 µM] | 21% | -5 | ?
CCCOC(=O)c1ccc(NC(=O)CCOc2ccccc2)cc1 | 14µM* | -3% | -28% | -10% | -5 | -18%
Cc1ccc(S(=O)(=O)N2CCCC(C(=O)NC3=NCCS3)C2)cc1 (centres undefined) | 16% | -9% | 2%[10 µM] | 6% | -103* | 2%
N#Cc1ccccc1Cn1cc(/C=C/[N+](=O)[O-])c2ccccc21 | 3.5µM* | ? | . | 20% | -11 | 40µM*
CNCC(O)Cn1c(C(F)(F)F)nc2ccccc21 (centres undefined) | -3% | 3% | -3%[10 µM] | -2% | -100* | -6%
CCCn1c(SCC(=O)c2ccc3c(c2)OCCO3)nnc1-c1ccco1 | -6% | 19% | -1% | 4% | 21 | -3%
COc1ccc(/C=C/C(=O)NCCCc2ccccc2)cc1 | ? | -11% | . | 5% | 13 | -17%
C/C(=C(\C#N)C(=O)NC1CCCCC1)N(C)C | -8% | 1% | -9% | -7% | 78 | 16µM*
O=C(Nc1cccc(S(=O)(=O)N2CCCCC2)c1)c1ccc2ccccc2n1 | -3% | -24% | 6%[10 µM] | 0% | -9 | -4%
O=[N+]([O-])c1ccc(NC2CCN(Cc3ccccc3)CC2)c([N+](=O)[O-])c1 | -3% | -4% | -2%[10 µM] | 14% | . | .
O=C(O/N=C1\CCCCC1c1ccc([N+](=O)[O-])cc1[N+](=O)[O-])c1c(F)cccc1F (centres undefined) | 18µM* | 20% | -10% | -11% | 72 | -5%
